The list is not random: actives were taken first. Their share in the collection is about 9.9%.
KB-V1 cytotox: qHTS assay for MDR1-selective chemotherapeutics: Primary screen using the drug-selected MDR subline cells KB-V1 | KB-V1 MDR cells viability, CellTiter-Glo, 72 h | actives 3.4% (n = 400,000) | Potency, µM (highest dose often 46.1 µM), most hits filed as cytotoxic | AID 1347076, 2019; also: potency is read from the fitted curve at half-maximal effect; % is scaled to controls: 0 for no effect and ±100 for the full control effect; nearly all actives have a fitted effect of over 60% in size
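KB-V1, DMEM (no phenol red) + 10% FBS; cpd pin-transferred, titration series; 72 h, 37 degrees C; CellTiter-Glo, luminescence. Data normalized, curve-fit.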
MCF10A rerep: A quantitative high throughput screen for small molecules that induce DNA re-replication in MCF 10a normal breast cells; MCF 10A DNA re-replication, Hoechst nuclear intensity, 48 h; Potency, µM (doses to about 46.1 µM), without a hit: at the top dose activity, positive = re-replication, hits mostly activators; actives 2.9% (n = 350,000); AID 624296, 2012; also: potency is read from the fitted curve at half-maximal effect; % of control where 0% means no effect; nearly all actives have a fitted effect of over 50% in size
SW480 rerep: A quantitative high throughput screen for small molecules that induce DNA re-replication in SW480 colon adenocarcinoma cells; SW480 DNA re-replication, Hoechst DNA content imaging, 48 h; actives 1.8% (n = 340,000); Potency, µM (titrated, usually from 46.1 µM), without a hit: at the highest dose re-replication activation, hits mostly activators; also: potency is read from the fitted curve at half-maximal effect; % of control where 0% means no effect; nearly all actives have a fitted effect of over 55% in size
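First, 250 cells per well were seeded. Next, compound or vehicle (23 nL) was pinned in, plates sat 48 hr at 37 C. Finally Hoechst was added for 40 min before fluorescence scanning.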
KB-3-1 tox: qHTS assay for MDR1-selective chemotherapeutics: Primary screen using the parental adenocarcinoma cell KB-3-1 | KB-3-1 viability, CellTiter-Glo ATP luminescence, 72 h | Potency, µM (top dose mostly 46.1 µM), actives largely listed as cytotoxic | actives 1.4% (n = 400,000) | AID 1347075, 2019; also: potency is read from the fitted curve at half-maximal effect; % is scaled to controls: 0 for no effect and ±100 for the full control effect; nearly all actives have a fitted effect of over 60% in size
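Multi-concentration cytotoxicity screen in KB-3-1 cells grown in DMEM lacking phenol red with 10% FBS. After 72 h at 37 °C with compound, ATP-dependent luminescence was recorded.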
IL1B secr inh: qHTS for Inhibitors of Inflammasome Signaling: IL-1-beta AlphaLISA Primary Screen; actives 4.7% (n = 360,000); activity change, % at 57.5 µM; THP-1 LPS/ATP IL-1B secretion, AlphaLISA, 16 h; hits give low values; in the data active = activity change below about -50%; inconclusive = mostly about -30% to -49%; also: % is scaled to controls: 0 for no effect and ±100 for the full control effect
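Secreted IL-1B measured by AlphaLISA bead assay after 16 h compound exposure of THP-1 cells; compounds (final up to 57.5 uM) added 1 h before LPS (250 ng/mL) and ATP (1.25 mM) stimulation; lower signal means less secretion.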
The depositor's hits bear a star; i = inactive; u = inconclusive; x = no result shown. Unless noted, calls follow the shape of the dose curve; as a rule, active = well fitted curve in the direction sought with a large enough effect; inconclusive = small, poorly fitted or top-dose-only effect, or another doubt; inactive = no such curve, though single readings can be large; an effect the other way counts as inactive or inconclusive.

SMILES	KB-V1 cytotox	MCF10A rerep	SW480 rerep	KB-3-1 tox	IL1B secr inh
COc1cc(Nc2nc(-c3ccccc3)c3cc(C)ccc3n2)cc(OC)c1OC	21µM*	u	5%	u	-65*
CCC(c1nnnn1CCOC)N(Cc1ccc(C)cc1)Cc1cc2cc(OC)ccc2[nH]c1=O (stereo not drawn)	23µM*	1%	-6%	u	-27
Cc1ccc(C(=O)C2CC2)cc1C	u	1%	8%	i	-3
CC[C@@H](CC1CCCCC1)C(=O)N(Cc1ccccc1)c1ccccc1	u	14%	-4%	i	40
Cc1ccc(C)c(Nc2ncnc3onc(C)c23)c1	i	x	x	i	x
Cc1c(C#N)c(O)n(CCO)c(=O)c1N=Nc1ccc2c(c1)COC2=O	i	u	12%	i	-57*
CCC(C)(C(=O)NC1CCCCC1)N(CC1CCCO1)C(=O)CNC(=O)c1ccccc1 (stereo not drawn)	u	4%	0%	i	-16
O=C(/C=C/c1ccc(Cl)cc1Cl)NCCSCc1ccccc1	i	u	1%	i	-96*
CCOc1cc(-c2cc(-c3ccc(N)cc3)nc(N)c2C#N)ccc1O	u	12µM*	u	u	-62*
Cc1ccccc1CNc1ccc(C(CC(N)=O)NC(=O)c2ccc(Br)cc2)cc1[N+](=O)[O-] (stereo not drawn)	i	10µM*	u	i	-22
Cc1cc(C(N)=O)nn1-c1c(Cl)cc(Cl)cc1Cl	i	2%	-21%	i	16
COC(=O)/C(=C1/Oc2ccc(C)cc2S1)C(F)(F)F	i	-1%	u	i	14
CCN1CCN(c2nc(-c3cccs3)nc3ccccc23)CC1	u	3%	-2%	i	u
CCCCn1c(N)c(N(CCC(C)C)C(=O)COC(=O)c2ccc([N+](=O)[O-])s2)c(=O)[nH]c1=O	i	6%	u	i	-74*
C[C@@H]1C[C@H]2[C@@H]3CCC4=CC(=O)C=C[C@]4(C)[C@@]3(F)C(O)C[C@]2(C)[C@@]1(O)C(=O)CO (stereo partly drawn)	i	x	x	i	x
COc1ccccc1CNC(=O)Cn1c(=O)oc2cc(S(=O)(=O)N3CCC(C)CC3)ccc21	i	x	x	18µM*	x
NC(=O)C1(N2CCCCC2)CCN(S(=O)(=O)c2ccccc2)CC1	i	2%	-4%	i	2
COc1ccc2c(c1)c(CC(=O)Nc1cccc(F)c1C)c(C)n2C(=O)c1ccc(Cl)cc1	u	x	x	i	x
O=C(O)c1ccc(Nc2c3ccccc3nc3ccccc23)cc1	i	21µM*	u	i	-13
COCCNC(=O)CN1C(=O)COc2ccc(S(=O)(=O)N3CCOCC3)cc21	i	x	x	i	x
COCCNc1c(-c2ccc(OC)c(OC)c2)nc2ccc(Cl)cn12	i	u	-9%	i	u
COc1ccc(-c2csc(NC(=O)c3c(C)noc3C)n2)cc1	i	-8%	-1%	i	-52*
C=C(C)CN=C1SC(C(=O)Nc2sc3c(c2C(=O)OC)CCC3)C(N)=C1C(N)=O (stereo not drawn)	9.2µM*	4.1µM*	u	u	-3
COCCCNC(=O)C[C@@H]1C[C@@]2(C(=O)OC)CC(C)(C)CC=C2N(Cc2cccc3ccccc23)C1=O	u	x	x	i	5
COc1cccc(-c2nnc(SCC3CNC(=O)O3)n2-c2ccc(Cl)cc2)c1 (stereo not drawn)	i	-3%	-16%	i	-4
SMILES	KB-V1 cytotox	MCF10A rerep	SW480 rerep	KB-3-1 tox	IL1B secr inh
Cc1ccc(-c2cc(-c3ccccc3Cl)c(C#N)c(N)n2)o1	i	u	u	i	u
CN(C)CCc1cc2c(c3c1ccc1ccccc13)OCO2	i	u	u	u	-96*
Cc1cccc(N2CCN(C(=O)Cn3nc(C)c4sc5ccccc5c4c3=O)CC2C)c1 (stereo not drawn)	i	x	x	i	x
Cc1cc(C)nc(NC(=O)CSc2nnnn2-c2ccccc2)n1	21µM*	1%	-2%	i	-12
C=CCc1cc(Cl)ccc1OCCN(C)C	i	-3%	u	i	-11
Cc1ccccc1-c1cc2nc(Oc3ccc4c(c3)OCO4)n(C)c(=O)c2s1	u	x	x	i	u
COc1ccc(NS(=O)(=O)c2cc(NC(=O)COc3ccc(OC)cc3)ccc2N2CCOCC2)cc1	2.3µM*	-2%	-4%	i	-2
COc1ccccc1C1NC(=O)NC(C)=C1C(=O)OCC1CCCCC1 (stereo not drawn)	i	x	x	i	-16
C(=C\c1ccccc1)/CSc1nnc(-c2ccccn2)n1Cc1ccco1	u	7.9µM*	21µM*	5.8µM*	16
CCOc1ccc(-n2c(C)nc3cc(C(=O)NCc4ccc5c(c4)OCO5)ccc32)cc1	13µM*	18%	2%	u	-6
Cc1ccc(NC(=O)[C@H](Cc2c[nH]c3ccccc23)NC(=O)[C@@H]2Cc3ccccc3CN2)c(C)c1	u	u	7%	1.8µM*	-4
COc1cccc(/C=N/NC(=O)CCn2cnc3ccccc32)c1	i	u	3.7µM*	i	6
OC(CNC1CCCC1)COc1ccc(-c2ccccc2)cc1 (stereo not drawn)	u	u	u	21µM*	-63*
COc1ccccc1NC(=O)c1cc2c([nH]c1=O)CC(C)(C)CC2=O	i	x	x	i	x
O=C(CSc1nn(-c2ccc(F)cc2)c(=S)s1)N1CCN(C(=O)c2ccco2)CC1	u	u	u	i	-79*
Cc1ccc(-c2cc(=O)c3ccccc3[nH]2)cc1	u	13µM*	u	u	0
CCc1ccc2[nH]c(=O)c(CN(Cc3nnnn3C3CCCC3)C3CCCCC3)cc2c1	i	0%	-2%	i	u
CC(C)c1nc(Nc2nc3ccccc3o2)nc2c1CCCC2	i	x	x	i	x
Cc1ccc2nsnc2c1NC(=O)c1ccc(-c2cc(Cl)ccc2Cl)o1	u	18%	13µM*	u	-2
CN(CC(=O)Nc1ccc(Cl)cc1)CC(=O)Nc1cc(Cl)ccc1C#N	u	u	0%	u	-84*
COc1ccc2cc3cc(C(=O)NCCN4CCN(Cc5ccccc5)CC4)oc3nc2c1	i	1%	-2%	i	-67*

Compound activity (PubChem BioAssay)
